BAZ2B block = qHTS Assay for Inhibitors of BAZ2B; Bromodomain adjacent to zinc finger domain protein 2B (Homo sapiens), Q9UIF8; AlphaScreen BAZ2B-H3K14Ac peptide displacement; 4.4% of 360,000 active; Potency, µM (doses to about 114 µM), inactives show top-dose activity change, negative = inhibition, actives largely listed as inhibitors; further: potency means the concentration at half of the fitted maximal effect; on the % scale 0 is the no-effect control and ±100 the full control effect; nearly all actives have a fitted effect of over 60% in size
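BAZ2B (50 nM) with biotin-H3(5-23)K14Ac peptide (50 nM) in PBS pH 7.4, 0.01% Tween-20, preformed 30 min, then compound 30 min at room temperature; top concentration 110uM. AlphaScreen streptavidin donor/nickel chelate acceptor beads (10 ug/mL final), 20 min dark, signal read.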
JMJD2A Tudor inh = qHTS Assay for Inhibitors of JMJD2A-Tudor Domain; Lysine-specific demethylase 4A (Homo sapiens), O75164; AlphaScreen JMJD2A-Tudor / H3K4me3 peptide binding; Potency, µM (highest dose often 114 µM), inactives show top-dose activity change, negative = inhibition, hits mostly inhibitors; 4.4% of 390,000 active; AID 504339, 2011; further: potency means the concentration at half of the fitted maximal effect; on the % scale 0 is the no-effect control and ±100 the full control effect; nearly all actives have a fitted effect of over 50% in size
Target sequence (O75164 whole entry, looked up, the tested form may be a part): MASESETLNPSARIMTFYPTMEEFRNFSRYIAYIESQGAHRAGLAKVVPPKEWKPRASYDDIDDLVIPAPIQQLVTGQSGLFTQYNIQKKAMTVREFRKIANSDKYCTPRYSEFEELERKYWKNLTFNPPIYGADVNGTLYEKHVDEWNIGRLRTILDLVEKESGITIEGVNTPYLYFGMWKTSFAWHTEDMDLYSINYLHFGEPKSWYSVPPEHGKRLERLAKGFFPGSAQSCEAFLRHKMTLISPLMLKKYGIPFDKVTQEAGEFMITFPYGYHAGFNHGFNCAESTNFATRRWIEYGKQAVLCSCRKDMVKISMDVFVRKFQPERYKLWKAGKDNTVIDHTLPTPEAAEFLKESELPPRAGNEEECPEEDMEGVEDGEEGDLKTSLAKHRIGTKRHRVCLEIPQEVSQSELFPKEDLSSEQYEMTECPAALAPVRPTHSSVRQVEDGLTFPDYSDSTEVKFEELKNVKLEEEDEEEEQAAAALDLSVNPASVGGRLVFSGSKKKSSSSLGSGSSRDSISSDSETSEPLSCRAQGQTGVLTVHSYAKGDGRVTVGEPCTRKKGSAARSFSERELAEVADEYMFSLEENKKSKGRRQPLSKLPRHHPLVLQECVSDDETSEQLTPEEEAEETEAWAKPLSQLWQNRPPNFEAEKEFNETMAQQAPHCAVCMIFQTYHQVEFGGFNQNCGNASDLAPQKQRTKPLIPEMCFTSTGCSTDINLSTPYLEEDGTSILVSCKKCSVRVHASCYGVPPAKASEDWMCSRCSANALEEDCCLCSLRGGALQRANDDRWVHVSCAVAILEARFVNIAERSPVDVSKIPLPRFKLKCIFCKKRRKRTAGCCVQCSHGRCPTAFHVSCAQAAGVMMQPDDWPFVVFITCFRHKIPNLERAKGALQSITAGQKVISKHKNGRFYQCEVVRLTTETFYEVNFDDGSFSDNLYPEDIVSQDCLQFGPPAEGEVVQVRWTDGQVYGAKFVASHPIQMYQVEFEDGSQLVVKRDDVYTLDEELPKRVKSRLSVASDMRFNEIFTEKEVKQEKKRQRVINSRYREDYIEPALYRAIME
G9a inh = qHTS Assay for Inhibitors of Histone Lysine Methyltransferase G9a | Potency, µM (highest dose often 102 µM), without a hit: at the highest dose activity, negative = inhibition, usual class: inhibitors | AID 504332, 2011 | G9a H3K9 monomethylation, AlphaScreen, 2 h | 8.8% of 350,000 active | Histone-lysine N-methyltransferase EHMT2 (Homo sapiens), Q96KQ7; further: potency means the concentration at half of the fitted maximal effect; on the % scale 0 is the no-effect control and ±100 the full control effect; nearly all actives have a fitted effect of over 75% in size
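AlphaScreen detection with an anti-monomethyl H3K9 antibody quantified product after a 2 h room-temperature reaction containing 500 nM biotinylated H3K9 peptide, 20 µM SAM and 20 nM enzyme, which had been preincubated 15 min with compound.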
Six1-Eya2 inh = qHTS Assay for Inhibitors of the Six1/Eya2 Interaction; AlphaScreen GST-Six1/His-Eya2 binding, biochemical; hits give low values; AID 651725, 2012; activity change, % (concentration not given with the values); Homeobox protein SIX1 (Homo sapiens) + Protein phosphatase EYA2 (Homo sapiens), …; 0.56% of 360,000 active; in the data active means activity change below about -65%; inconclusive means mostly about -30% to -63%; further: on the % scale 0 is the no-effect control and ±100 the full control effect
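Six1/Eya2 binding was read as AlphaScreen signal after compounds were pinned into GST-Six1 plus His-tagged Eya2 (5X stock 250/500 nM) in pH 8.0 Tris/NaCl/TCEP buffer, beads added, then incubated 1 h, 37 C, dark.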
CtBP-E1A blk = qHTS Assay for Inhibitors of the CtBP/E1A Interaction. AlphaScreen GST-E1A/His-CtBP binding, 1536-well; hits give low values. activity change, % (test concentration not listed). CtBP / adenovirus E1A interaction (AlphaScreen). AID 651724, 2012. 0.49% of 340,000 active; in the data active means activity change below about -65%; inconclusive means mostly about -30% to -63%; further: on the % scale 0 is the no-effect control and ±100 the full control effect
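GST-E1A and His-tagged CtBP (125 nM each as 5X stock) were preincubated with pin-transferred compound for 2 h at 37 °C in the dark, then glutathione donor and nickel acceptor beads were added for 1 h before AlphaScreen reading.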
HP1b binding inh = HTS for Inhibitors of HP1-beta Chromodomain Interactions with Methylated Histone Tails | Chromobox protein homolog 1 (Homo sapiens), P83916 | AlphaScreen HP1-beta / biotin-H3K9me3 peptide binding | Potency, µM (top dose mostly 114 µM), inactives show at the highest dose activity change, negative = inhibition, most hits filed as inhibitors | 0.56% of 390,000 active | AID 540317, 2011; further: potency means the concentration at half of the fitted maximal effect; nearly all actives have a fitted effect of over 70% in size
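Compound inhibition of the preformed complex between 50 nM HP1-beta and 50 nM biotinylated H3K9me3 peptide was read by AlphaScreen. Buffer was PBS pH 7.4 with 0.01% Tween-20. Incubations ran 30 min at room temperature, with 10 ug/mL donor/acceptor beads.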
* marks the source's active call; other numbers are inactive results; ? = inconclusive; . = not tested or not shown; ! = not active in a repeat; [ ] = dose if it differs, or a comment. Only some compounds are listed: those with a hit (about 10% of all), similar ones and a draw of the others. Unless noted, the call rests on the fitted dose curve; in most records, active means well fitted inhibition curve with a large enough effect; inconclusive means small, poorly fitted or top-dose-only effect; inactive means no such curve, though single readings can be large or run the other way.

SMILES	BAZ2B block	JMJD2A Tudor inh	G9a inh	Six1-Eya2 inh	CtBP-E1A blk	HP1b binding inh
CC(C)c1ccc(S(=O)(=O)N2CCN(CC(=O)c3ccc(O)c(O)c3)CC2)cc1	40µM*	.	8.9µM*	.	.	.
COc1cc(N2Cc3ccccc3C2)ccc1C=O	-2%	-23%	32µM*	-3	-17	10%
COc1ccc(OC)c(NC(=O)COc2ccc(S(=O)(=O)N3CCCC3)cc2)c1	-16%	-17%	40µM*	-7	-8	15%
COc1ccc(-n2cc(-c3ccccc3)c3c(N4CCCC(C)C4)ncnc32)cc1 (configuration not stated)	?	?	-46%[59 µM]	.	.	1%
Fc1ccc(NC(=S)N2CCCc3ccccc32)cc1	?	-26%	40µM*	-22	-7	-17%
CCN1CCN(c2cc(=O)n(Cc3ccc(F)cc3)c(=O)[nH]2)CC1	.	5%	?	2	.	42%
COC(=O)CCSc1nc2sc3c(c2c(=O)n1Cc1ccccc1)CCC(C(C)(C)C)C3 (configuration not stated)	-14%	-10%	49%[59 µM]	.	.	32%
Cc1nc2ccccn2c1C(=O)NNC(=S)Nc1ccc(Cl)cc1	3%	?	1.3µM*	-4	2	-14%
COc1ccc(CN2CCOCCOCCOCCOCCOCC2)cc1	3%	-4%	-2%	-1	5	8%
NC(=S)NN=Cc1ccc(-c2ccc(S(=O)(=O)Nc3ncccn3)cc2)o1	.	50µM*	.	?	-3	?
O=C(NCN1CCc2ccccc2C1)c1ccccc1	9%	-16%	17%[59 µM]	4	2	19%
CCN(CC)CCN1c2ccccc2Sc2ccccc21	71µM*	2.8µM*	?	-14	-20	45µM*
Cc1cc(NC(=O)CSc2nnnn2-c2ccc(C)c(Cl)c2)no1	7%	-7%	45µM*	5	-8	23%
Cn1c(=O)c2c(nc(SCC(=O)O)n2Cc2cccc(C(F)(F)F)c2)n(C)c1=O	5%	-27%	14µM*	-4	-3	47%
NNC(=O)c1cccc(Cn2cc(Br)c([N+](=O)[O-])n2)c1	-23%	3%	40µM*	-5	-3	55%
CCn1c(Cc2cccc3ccccc23)nnc1SCC(=O)Nc1nccs1	6%	79µM*	10µM*	-15	-10	26%
CCOc1ccc(NC(=O)CC2C(=O)N(c3ccccc3)C(=O)N2CCc2sccc2C)cc1 (configuration not stated)	-5%	-13%	10%[59 µM]	.	.	34%
Cc1nc2ccc(C(=O)O)cc2c2c1CC(C)S2 (configuration not stated)	71µM*	?	?	-26	-1	-33%
COc1ccc([N+](=O)[O-])cc1NC(=O)CCS(=O)(=O)c1ccc(Br)cc1	50µM*	40µM*	14µM*	-14	-6	?
CCOC(=O)CC1=C(C(=O)OCC)C(c2ccc(OC)cc2OC)C(C#N)=C(N)O1 (configuration not stated)	-35%	-27%	56µM*	-1	0	14%
CC(=O)N1Cc2ccccc2CC1C(=O)N1CCN(c2ccccc2)CC1 (configuration not stated)	-9%	-10%	-1%	-1	1	12%
COC(=O)c1sc2ccccc2c1N	13%	-28%	?	5	4	-1%
Cc1ccc(Nc2sc(C(=O)c3ccccc3)c(N)c2S(=O)(=O)c2ccccc2)cc1Cl	-31%	-20%	-1%[59 µM]	.	.	36%

High-throughput results from PubChem BioAssay.
